The record followed here is PubChem BioAssay AID651820 (National Center for Advancing Translational Sciences (NCATS), 2012).

The campaign covered roughly 340,000 compounds. About 12,000 (3.5%) were called active. Not shown: some 18% with an inconclusive outcome. Calls follow the shape of the dose curve; as a rule, active = well fitted inhibition curve with a large enough effect; inconclusive = small, poorly fitted or top-dose-only effect, or another doubt; inactive = no such curve, though single readings can be large or run the other way. What follows is part of a selection rich in actives, with near analogues and random picks from the rest. A call without a number means that no potency is given here.
Potency is read from the fitted curve at half-maximal effect.

This assay in a line: qHTS Assay for Inhibitors of Hepatitis C Virus (HCV). The settings on record: Huh7.5.1 HCVcc-Cre infection, luciferase reporter, 44 h; series mostly up to 41.8 µM. In a few lines:
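Cells seeded at 1,000/well and cultured 4 h, then compounds added followed by HCVcc-Cre virus (~0.5 moi). After 44 h further culture, luciferase substrate was added, plates held 15 min at room temperature, and luminescence read for 15 sec.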
As for `Cc1cccc(OCCC(=O)OCc2csc(CC(=O)Nc3ccccc3C)n2)c1`, the Potency result is “inactive”. The entry for `Cc1ccc(NC(=O)C(C)Sc2nnc(C3CC3)n2C2CC2)cc1S(=O)(=O)N1CCOCC1` (centres undefined) is “inactive”; for `CN(C)CCOc1ccc(Cl)cc1C(C)(C)C` it is “inactive”. The entry for `COc1cc(C(=O)Nn2c(CC(C)C)nc3ccccc3c2=O)cc(OC)c1OC` is “inactive”; for `Cc1cccc(Nc2nnc(SCC(=O)c3c(N)n(C4CC4)c(=O)[nH]c3=O)s2)c1C` it is “inactive”.

In the case of `CCOc1ccccc1-c1cc(C(=O)N/N=C(\C)c2cccnc2)c2ccccc2n1`, the Potency result was “inactive”. For `CCCCN(C(=O)c1cccc(N2C(=O)c3ccccc3C2=O)c1)c1c(N)n(CCCC)c(=O)[nH]c1=O`, the Potency entry was “inactive”. `O=C(CSc1nc2[nH]ncc2c(=O)[nH]1)Nc1ccc(F)cc1`: the Potency result is “inactive”.

For the compound `COc1ccc(S(=O)(=O)NCc2ccc(C(=O)N3CCC4(CC3)OCCO4)cc2)cc1`, the Potency result is “inactive”.

`CC(Nc1nc(N2CCN(CCO)CC2)nc2ccccc12)c1ccccc1` (centres undefined): the Potency result was “inactive”. `CC1CC2=C(CC1/C=N/NC(N)=S)C(C)(C)CCC2` (centres undefined): the Potency is 6.31 µM (active). The entry for `CC(=O)Oc1ccc(OC(C)=O)c2c1C1C=CC2CC1` is “inactive”; for `COc1ccc(CCNC(=O)CSc2nc3[nH]ncc3c(=O)n2-c2cccc(C(F)(F)F)c2)cc1OC` it is “inactive”; for `COc1ccc(C(=O)Nc2cc(S(=O)(=O)N3CCCC3)ccc2Cl)cc1` it is “inactive”.

In the case of `COc1ccc(CNC2CCCCC2)cc1`, the Potency result is “inactive”. As for `CCOc1ccc(-n2c(O)c(/C=N/Nc3nnc(C)c(=O)[nH]3)c3ccccc3c2=O)cc1`, the Potency entry was “inactive”. The value for `CC(C)(C)OC(=O)N[C@H](C(=O)OC(C)(C)C)c1ccc(Br)cc1` was “inactive”. Consider `C#CCOCCOCCOCCNc1nc(N2CCN(C(=O)[C@H](CO)n3cc([C@@H](N)C(C)C)nn3)CC2)nc(N2CCN(C(=O)[C@H](CCC(=O)O)n3cc([C@@H](N)[C@H](C)CC)nn3)CC2)n1`, for which the Potency entry is “inactive”. Regarding `COc1ccccc1CNC(=O)c1ccc(N(C)S(=O)(=O)c2ccc(C)cc2)cc1`, the Potency result was “inactive”. Consider `Cc1[nH]c2ccccc2c1/C=N\NC(=O)Cn1nnc(-c2ccccc2)n1`, for which the Potency entry was “inactive”. Consider `Cc1ccc(C(=O)O)c(NC=O)c1OCc1ccccc1`, for which the Potency entry is “inactive”. The figure for `OCCNc1nc(Nc2ccc(Cl)c(Cl)c2)nc2ccccc12` is 10 µM (active); for `CCn1c(SCC(=O)NCC2CCCO2)nc2cc(S(=O)(=O)N3CCCCC3)ccc21` (centres undefined) it is “inactive”; for `CCSc1nc2sc3c(c2c(=O)n1-c1ccc(C)cc1)CCN(C)C3` it is “inactive”.

Turning to `Cc1cccc(OCC(=O)OCC(=O)Nc2ccc(Cl)cn2)c1`, the Potency result is “inactive”. The value for `Cc1ccc(NC(=O)CN(C)C(=O)Cn2nnc(-c3ccccc3)n2)cc1` was “inactive”; that for `CCN(CC)S(=O)(=O)c1ccc2nc(COC(=O)c3n[nH]c4ccccc34)[nH]c2c1` was 12.6 µM (active). The entry for `CN(C)c1nc(Nc2ccc(Cl)c(Cl)c2)nc(N(C)C)n1` is “inactive”; for `COc1ccc(-n2nnnc2SCc2nc(N)nc(N3CCOCC3)n2)cc1` it is “inactive”; for `CC[C@]1(C(=O)OC)[C@H]2C(=O)N(C)C(=O)[C@H]2[C@H]2CN(C)C(=NCc3ccccc3)N21` it is “inactive”. The entry for `O=C(COC(=O)c1ccccc1Cl)NC1CCCCCCC1` is “inactive”; for `O=C(O)CCCc1ccccc1` it is “inactive”; for `CCOc1cc(C(=S)N2CCOCC2)ccc1OS(=O)(=O)c1ccc(Br)cc1` it is 10 µM (active). In the case of `COc1ccc2c(C)cc3nnnn3c2c1`, the Potency entry was “inactive”. The entry for `Cc1ccc(C)c(NC(=O)COC(=O)Cn2c(C)csc2=O)c1` is “inactive”; for `Cc1ccc(NC(=O)CSCC(=O)Nc2sccc2C#N)cc1` it is “inactive”.

For `COc1ccc(/C=C2/C(=O)N(c3ccccc3)N=C2C)c(OC)c1`, the Potency entry is “inactive”. Regarding `CCN(CC)CCNc1nc(-c2ccc(OC(F)F)cc2)c(C)s1`, the Potency was 17.8 µM (active). The value for `CCc1ccc(C(CNc2nc(C(F)(F)F)nc3ccccc23)N(C)C)cc1` (centres undefined) was “inactive”; that for `CCOc1c2ccc(C(=O)NC3CCCc4ccccc43)cc2nn1CC` (centres undefined) was 3.55 µM (active); that for `CC1CCCCC1NC(=O)c1cc(=O)[nH]c2ccccc12` (centres undefined) was “inactive”. As to `O=C(COC(=O)c1ccc(O)cc1O)NNC(=O)c1cccs1`, the Potency result was “inactive”. Consider `CN(c1cccc(NC(=O)Nc2ccc(Cl)cc2)c1)S(C)(=O)=O`, for which the Potency is 10 µM (active). For `COc1cccc(CNc2nc3nc4c(c(=O)n3[nH]2)CCC4)c1`, the Potency result is “inactive”. For the compound `CSCCC(NC(=O)c1ccco1)C(=O)NCCc1ccc(F)cc1` (centres undefined), the Potency result is “inactive”.

Consider `COc1ccccc1-n1c(SCC(=O)O)nc2sc3c(c2c1=O)CCC3`, for which the Potency result is “inactive”. The value for `COc1ccc(C2(C)ON(c3ccccc3C(F)(F)F)C2=O)cc1` (centres undefined) was “inactive”; that for `Cc1[nH]c2ccccc2c1/C=N/NC(=O)CNC(=O)c1ccc2c(c1)OCO2` was “inactive”; that for `O=C(CSc1nc(=O)n2ccccc2n1)Nc1ccc2c(c1)OCCO2` was “inactive”.

For `O=C(NNC(=S)NCc1ccccc1)c1ccc(OC(F)F)cc1`, the Potency result is “inactive”. For `CCC(C)NCCOCCOc1ccc(Br)cc1C` (centres undefined), the Potency is 11.2 µM (active).

In the case of `COc1cccc(CNc2nc(C(F)(F)F)nc3ccccc23)c1`, the Potency is 5.62 µM (active). Regarding `COc1ccc(CCNC(=O)C(=O)NCC2OCCN2S(=O)(=O)c2ccc(OC)c(C)c2)cc1` (centres undefined), the Potency was 15.8 µM (active).

Consider `COc1cccc(NC(=O)COC(=O)c2ccc3ccccc3n2)c1`, for which the Potency entry is “inactive”.

With `Nc1nc(-c2ccccc2)cc(-c2ccccc2)n1`, the Potency was 10 µM (active). As for `C=C(C)COc1ccc(-c2nc(N)ncc2-c2ccccc2OC)c(O)c1`, the Potency was 10 µM (active). The entry for `COC(=O)C1=C(C)Nc2ncnn2C1c1cccnc1` (centres undefined) is “inactive”. Regarding `Cc1nn(-c2ccccc2)nc1C(=O)OCC(=O)N1CCCCC1C` (centres undefined), the Potency result was “inactive”. The figure for `CCn1nc(NC(=O)c2ccco2)c2cc3ccc(C)cc3nc21` is 10 µM (active); for `CCCCn1c(SCC(=O)N2CCCC2=O)nc2cc(S(N)(=O)=O)ccc21` it is “inactive”. The value for `Cc1cc(NC(=O)c2cc3ccccc3o2)no1` was “inactive”; that for `O=C(/C=C/c1ccc([N+](=O)[O-])o1)NNC(=O)c1ccc(F)cc1` was 14.1 µM (active); that for `CC(C)CN(C(=O)COC(=O)c1ccc2ccccc2c1)c1c(N)n(Cc2ccccc2)c(=O)[nH]c1=O` was “inactive”. Turning to `O=C(N/N=C/c1cccnc1)c1cc2ccccc2cc1O`, the Potency entry is “inactive”. Regarding `CC(C)Cn1c(N)c(C(=O)COC(=O)C2CCCN2C(=O)c2cccs2)c(=O)n(C)c1=O` (centres undefined), the Potency result was “inactive”. The value for `c1ccc2c(c1)OC1OC2Oc2ccccc21` was “inactive”; that for `COC(=O)c1ccc(-c2c(-c3ccccc3)ncc3cc(OC)c(OC)cc23)cc1` was “inactive”; that for `COc1cc(Cl)c(C)cc1NC(=O)CSc1nnc(CN2CCCC2)o1` was “inactive”.

For `COc1ccc2[nH]c3c(=O)n(Cc4ccco4)cnc3c2c1`, the Potency result was “inactive”. For `OC(c1ccccc1)C(CN1CCOCC1)c1ccccc1` (centres undefined), the Potency was 12.6 µM (active). The value for `COC(=O)C1=C(C)NC(=S)NC1c1ccc(OCC(=O)N2CC(C)OC(C)C2)c(OC)c1` (centres undefined) was “inactive”; that for `Nc1c(C(=O)c2cccs2)sc2nsc(SCCN3CCCCC3)c12` was 10 µM (active); that for `O=C(c1ccccc1)c1ccc(OCC(O)CN2CCCC2)cc1` (centres undefined) was “inactive”. Take `c1cnc(Nc2nc(-c3ccc4ccccc4c3)cs2)nc1`: the Potency result was “inactive”. The value for `COc1ccc(N2CCN(C(=O)CNC(=O)c3ccc(Br)o3)CC2)cc1` was “inactive”; that for `O=C1c2ccccc2C(=O)c2c1cccc2N1CCN(C/C=C/c2ccccc2)CC1` was 11.2 µM (active); that for `CC1CCCCC1NCC(=O)Nc1ccccc1C(=O)Nc1ccccc1` (centres undefined) was 0.891 µM (active). The entry for `Cc1cc2cc(CNC(=O)c3ccc(S(=O)(=O)N4CCOCC4)cc3)ccc2[nH]1` is “inactive”. Turning to `CCc1noc(C)c1C(=O)N1CCCC(N2CCN(c3ccc(F)cc3)CC2)C1` (centres undefined), the Potency entry was “inactive”. The value for `COc1ccccc1C(=O)NCC(=O)OCC(=O)Nc1nnc(-c2ccccc2)o1` was “inactive”. The value for `COc1ccc(/C=C(\NC(=O)c2ccccc2)C(=O)NCCN2CCOCC2)cc1OC` was “inactive”. As for `NC(=O)c1ccc(N2CCCC2)nc1`, the Potency result was “inactive”.

With `CC(=O)NC(CC(=O)Nc1ccc(S(=O)(=O)N2CCOCC2)cc1)c1ccccc1` (centres undefined), the Potency result is “inactive”. In the case of `CC(C)N(Cc1ccccc1)C(=S)Nc1ccc(OC(F)F)cc1`, the Potency entry is “inactive”. `Cc1ccc(NC(=O)CCN2C(=O)c3ccccc3C2=O)cc1C`: the Potency result is “inactive”. Turning to `Cc1cc(=O)oc2ccc(OCC(=O)O)cc12`, the Potency entry is “inactive”. Regarding `Cc1cccc(N2CCN(C(=O)c3cccc(S(=O)(=O)N4CCc5ccccc5C4)c3)CC2C)c1` (centres undefined), the Potency was 7.08 µM (active). Take `Cc1nnc(NCCO)c2ccccc12`: the Potency entry was “inactive”.

With `C=CCC[C@@H](Cc1ccc(F)cc1)C(=O)O[C@H](CNC(=O)[C@H](CC=C)CC(=O)N(CCO)Cc1ccccc1)c1ccccc1`, the Potency was 8.91 µM (active).

As for `COc1ccc(C(CNC(=O)c2ccc(S(=O)(=O)Nc3ccccc3C)cc2)N2CCOCC2)cc1` (centres undefined), the Potency entry was “inactive”.

As for `COc1ccccc1N(C)S(=O)(=O)c1ccc(C(=O)N2CCC(C(N)=O)CC2)cc1`, the Potency result is “inactive”. For `O=C(NC1CCCCC1)c1ccc2c(=O)n(CC3CCCO3)c(=O)[nH]c2c1` (centres undefined), the Potency entry was “inactive”. On to `CCOc1ccc(C(=O)CCC(=O)NC2=NCCS2)cc1`, for which the Potency entry was “inactive”. In the case of `O=C(CCNC(=O)c1ccccc1Cl)NN=Cc1ccco1`, the Potency entry was “inactive”. The entry for `O=C(O)CN1CCN(C(c2ccccc2)c2ccccc2)CC1` is “inactive”.

For the compound `c1ccc(Cc2ccc(OCCn3ccnc3)cc2)cc1`, the Potency was 12.6 µM (active). Take `COc1cccc(CC(=NO)c2cccc(OC)c2)c1`: the Potency entry was “inactive”. The value for `CCN(C(=O)COC(=O)CCC(=O)c1cccs1)C1CCCCC1` was “inactive”; that for `O=C1c2ccccc2C(=O)N1CCC#Cc1ccc2cc(C3(O)CCCCC3)oc(=O)c2c1` was “inactive”.
